Several values for one entry are separate records, joined by “and”; a condition that tells them apart may be missing. Identical values can stand only once. Results filed as inconclusive are left out. Where a call stands in place of a potency, no number is given. Unmarked numbers belong to inactive results. Activity calls are given as the source filed them. Calls come from the whole dose curve; as a rule, active = well fitted inhibition curve with a large enough effect in the repeat runs; inconclusive = weak or mixed curves; inactive = no such curve, though single readings can be large or run the other way.
Potency is the fitted concentration of half-maximal effect.

This experiment in a line: qHTS assay to identify small molecule antagonists of the thyroid receptor (TR) signaling pathway (AID 743065). Note: nearly all actives have a fitted effect of over 55% in size. The note with it: GH3.TRE-Luc, T3-stimulated luciferase inhibition, 23.5 h; series mostly up to 70.3 µM; activity, negative = inhibition: at the top concentration. The text has this: U.S. Tox21 Program National Center for Advancing Translational Sciences [NCATS] NIH Chemical Genomics Center [NCGC] U.S. Environmental Protection Agency [EPA] National Institutes of Environmental Health Sciences [NIEHS] National Toxicology Program [NTP] U.S. Food and Drug Administration [FDA] Tox21 Assay Overview: Thyroid receptor (TR), a nuclear hormone receptor, plays an important role in development, proliferation, differentiation, metabolism, brain function, and cardiovascular system. […] To profile the Tox21 10K compound library in TR signaling, a cell-based GH3-TRE-Luc assay (GH3.TRE-Luc cell line, developed by the laboratory of Dr. Albertinka J. Murk, Wageningen University) was used to measure the inhibition of TR. GH3 (rat pituitary tumor) cells stably expressing a TR activity sensor consisting of two TR response elements and a luciferase reporter gene.
Tox21 Assay Protocol Summary: GH3.TRE-Luc cells were dispensed at 1500 cells/4 uL/well into 1536-well white solid bottom plates using a Multidrop Combi dispenser (Thermo Fisher Scientific Inc., Waltham, MA). After the assay plates were incubated at 37 C for 4 hours, 23 nL of library compound or DMSO controls was transferred to the assay plates by a pintool station (Kalypsys, San Diego, CA), followed by addition of 1 ul of T3 (1 nM, final concentration in the wells) to stimulate TR transactivation. The assay plates were incubated at 37 C for 23.5 h, and then 1 uL of CellTiter-Fluor reagent (Promega, Madision, WI) of measuring cytotoxicity was added to each well using a Bioraptr Flying Reagent Dispenser (FRD) workstation (Beckman Coulter, Indianapolis, IN, USA). The plates were incubated at 37 C and 5% CO2 for additional 30 min, and fluorescence intensity was measured by a ViewLux plate reader (PerkinElmer, Shelton, CT). For measuring luciferase reporter gene activity, 4 uL of ONE-Glo Luciferase Assay reagent (Promega) was added to each well using a Bioraptr FRD (Beckman Coulter), followed by 30 min incubation at room temperature. The luminescence intensity of plates was recorded by a ViewLux plate reader (PerkinElmer, Shelton, CT).
As for `O=S(=O)(O)C(F)(F)C(F)(F)C(F)(F)C(F)(F)C(F)(F)C(F)(F)C(F)(F)C(F)(F)F`, the Potency is 51.9 µM (active) and 61.1 µM (active).

As for `COc1ccc(O)c(C(C)(C)C)c1`, the Potency result is “inactive”.

Take `CSc1nc(NC(C)C)nc(NC(C)C)n1`: the Potency entry is “inactive”.

Take `CCCCSP(=O)(SCCCC)SCCCC`: the Potency entry is “inactive”.

For `CC1(C)Cc2cccc(O)c2O1`, the Potency entry was “inactive”.

For `COc1ccc(C=O)cc1OC`, the Potency entry was “inactive”.

`NC(=O)CN1CCCC1=O`: the Potency entry is “inactive”.

As to `Cn1c(-c2ccccc2)cc(-c2ccccc2)[n+]1C`, the “activity, negative = inhibition” value is -24.6%.

On to `N#CC(c1ccccc1)c1ccccc1`, for which the Potency result was “inactive”.

For the compound `CS(=O)(=O)NC(=O)c1cc(Oc2ccc(C(F)(F)F)cc2Cl)ccc1[N+](=O)[O-]`, the Potency result is “inactive”.

Turning to `COP(=O)(NC(C)=O)SC` (stereo not given), the Potency result is “inactive”.

In the case of `O=C(O)CF`, the Potency entry is “inactive”.

For the compound `c1ccc2c(c1)Nc1ccccc1S2`, the “activity, negative = inhibition” value was -10.2%.

With `Cl`, the Potency result is “inactive”.

As for `N#Cc1c(Cl)c(Cl)c(Cl)c(C#N)c1Cl`, the Potency is 476 nM (active) and 172 nM (active).

With `CN(C)P(=O)(N(C)C)N(C)C`, the Potency result is “inactive”.

Take `COc1ccc(CO)cc1`: the Potency result is “inactive”.

With `Nc1ncn[nH]1`, the Potency entry is “inactive”.

With `CCC1(c2ccc(N)cc2)CCC(=O)NC1=O` (stereo not given), the Potency result is “inactive”.

Turning to `ClCC(Cl)CCl`, the Potency entry is “inactive”.

For `O=NN1CCOCC1`, the Potency result is “inactive”.

Consider `Nc1ccc2ccccc2c1`, for which the Potency entry was “inactive”.

As to `CCOP(=S)(OCC)SCSC(C)(C)C`, the “activity, negative = inhibition” value was -3.61% [at 95 µM].

Take `O=[N+]([O-])/N=C1\NCCN1Cc1ccc(Cl)nc1`: the Potency result was “inactive”.

Turning to `ClC(Cl)=C(Cl)C(Cl)=C(Cl)Cl`, the Potency entry is “inactive”.

Consider `CCOP(=O)(OCC)OCC`, for which the Potency result was “inactive”.

Regarding `O=C1Nc2ccc(Cl)cc2C(c2ccccc2)=NC1O` (stereo not given), the Potency is 54.9 µM (active).

`CCCCCCCCCc1ccc(O)cc1`: the Potency was 30.9 µM (active).

As for `CC(C)=CC1C(C(=O)OCc2cccc(Oc3ccccc3)c2)C1(C)C` (stereo not given), the Potency entry was “inactive”.

Consider `CC1=C(C(=O)Nc2ccccc2)SCCO1`, for which the Potency entry was “inactive”.

On to `CCCCOCCOC(C)=O`, for which the Potency result was “inactive”.

`CC(C)COC(=O)c1ccccc1C(=O)OCC(C)C`: the Potency result was “inactive”.

Consider `CNC(=O)Oc1cccc2c1OC(C)(C)C2`, for which the Potency entry was “inactive”.

In the case of `NN=C(N)N`, the Potency result is “inactive”.

With `CCOC(=O)c1ccccc1N`, the Potency entry is “inactive”.

Consider `C=C(C)C#N`, for which the Potency result is “inactive”.

In the case of `CCC[CH2][Sn]([Cl])([Cl])[CH2]CCC`, the Potency was 49.2 nM (active) and 10.9 nM (active).

As for `CN(C)c1ccccc1`, the Potency result was “inactive”.

In the case of `Clc1ccc(C(Cl)(Cl)Cl)cc1`, the Potency entry was “inactive”.

Take `CCNCC`: the Potency result is “inactive”.

These data come from PubChem BioAssay (Tox21).
